Test system: HepG2
Experiment: GSK_TCMDC: Percent inhibition of human HepG2 cell line. Test compounds present at 10uM.
Type: functional

| SMILES | Inhibition |
| --- | --- |
| Cc1ccnc(NC(c2cccc(OCc3ccccc3)c2)c2ccc3cccnc3c2O)c1 (stereo not drawn) | 26% |
| COc1cc(OC)cc(-c2nn(-c3ccc([N+](=O)[O-])cc3C#N)c(=S)n2CC2CCCO2)c1 (stereo not drawn) | 9% |
| COc1cc2nc(Nc3ccc(C)cc3)nc(Nc3ccc(C)cc3)c2cc1OC.Cl | 99% |
| Cc1cc([N+](=O)[O-])ccc1NC(=O)Nc1cccc(C(F)(F)F)c1 | 15% |
| Cl.ON=C1CCc2cc(-c3[nH]c(-c4cccc(OCCNCc5ccc(F)cc5)c4)nc3-c3ccncc3)ccc21 | 76% |
| COc1ccc(Cl)cc1-c1nc(C(=O)NCCN2CCCCC2)c(C(C)C)s1.O=C(O)C(F)(F)F | 14% |
| CCC(Cc1cnc2nc(N)nc(N)c2n1)c1ccc(C(=O)O)cc1 (stereo not drawn) | 15% |
| NC(=O)C1CCN(Cc2ccc(-c3ccc(-c4nc5cc(C(F)(F)F)ccc5[nH]4)cc3)cc2)CC1.O=C(O)C(F)(F)F | 25% |
| O=C(Nc1ccc(Cn2ncc(N3CCCNCC3)c(Cl)c2=O)cc1)Nc1ccc(-c2ccccc2)cc1 | 12% |
| Cl.O=C(/C=C/c1ccc(Cl)c(Cl)c1)N1CCC(CN2CCC(c3c[nH]c4ncccc34)CC2)CC1 | 38% |
| COc1cc(F)c2ncc(C#N)c(CCN3CCC(NCc4ccc5c(c4)OCCO5)CC3)c2c1.Cl | 5% |
| O=C(/C=C/c1ccc(Cl)c(Cl)c1)NC1CCN(Cc2ccc(O)cc2)CC1.O=C(O)C(F)(F)F | 0% |
| Cc1ccnc(-n2c(C)cc(C=C3SC(=Nc4ccccc4)N(Cc4ccco4)C3=O)c2C)c1 | 0% |
